# Data taken from PubChem BioAssay AID488969 (Vanderbilt High Throughput Screening Facility, 2010).
# Whole data set: some 110,000 compounds, median “z-score” near -0.1, cut for the highest 2% near 2. The full list was thinned out, with the highest values kept by preference. Activity calls are given as the source filed them.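 The calls were made as follows: active = z-score in the third read window above 3 or below -3; inactive = the rest.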
# Target: Metabotropic glutamate receptor 8 (Rattus norvegicus) (UniProt P70579)
# Experiment: rat mGluR8 modulators via GIRK flux, primary screen, cell-based, thallium flux, HTS (AID 488969)
# Conditions: HEK293 rat mGluR8, GIRK (G protein-gated inwardly rectifying potassium channel) thallium flux, FluoZin2; at 10 µM; stronger effect = higher value; submaximal glutamate (EC20) added with thallium
# Chain of Metabotropic glutamate receptor 8 (Rattus norvegicus) (P70579 whole entry, looked up): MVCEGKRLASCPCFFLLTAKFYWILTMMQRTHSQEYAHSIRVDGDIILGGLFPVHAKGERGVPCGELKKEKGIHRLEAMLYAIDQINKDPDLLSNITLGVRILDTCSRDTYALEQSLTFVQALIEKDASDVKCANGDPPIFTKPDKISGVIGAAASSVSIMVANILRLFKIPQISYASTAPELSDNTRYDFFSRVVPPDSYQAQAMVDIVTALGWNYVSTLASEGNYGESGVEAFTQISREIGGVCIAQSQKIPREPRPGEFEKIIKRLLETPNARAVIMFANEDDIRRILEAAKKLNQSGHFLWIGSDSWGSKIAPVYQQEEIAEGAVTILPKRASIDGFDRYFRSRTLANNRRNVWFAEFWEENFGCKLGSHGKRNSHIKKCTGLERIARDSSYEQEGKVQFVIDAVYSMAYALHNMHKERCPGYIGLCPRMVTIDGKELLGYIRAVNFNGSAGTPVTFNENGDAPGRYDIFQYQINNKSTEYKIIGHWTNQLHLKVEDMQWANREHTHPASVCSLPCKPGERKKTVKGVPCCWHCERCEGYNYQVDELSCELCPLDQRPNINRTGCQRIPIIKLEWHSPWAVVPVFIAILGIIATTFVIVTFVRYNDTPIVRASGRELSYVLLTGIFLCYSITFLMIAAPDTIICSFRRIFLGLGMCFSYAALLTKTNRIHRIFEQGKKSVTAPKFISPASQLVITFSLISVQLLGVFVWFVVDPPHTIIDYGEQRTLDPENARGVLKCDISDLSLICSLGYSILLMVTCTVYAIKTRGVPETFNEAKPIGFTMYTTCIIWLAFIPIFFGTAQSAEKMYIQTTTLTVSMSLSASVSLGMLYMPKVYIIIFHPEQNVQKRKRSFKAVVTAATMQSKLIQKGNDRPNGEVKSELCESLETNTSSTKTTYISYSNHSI
row,Structure (SMILES),z-score
1,Cc1ccc(C)c(NC(=O)CS(=O)(=O)c2cn(C)c3ccccc23)c1,0.61
2,Fc1ccc(CCNC(=S)Nc2ccc(F)cc2)cc1,0.103
3,NCCCCCc1nnc(SCc2ccc(Cl)c(Cl)c2)o1,0.93
4,Cc1cc(C)c(S(=O)(=O)c2ccccc2)c(OC(=O)c2c(Cl)cccc2Cl)n1,-0.286
5,O=C1c2ccccc2NC(c2cn[nH]c2-c2ccccc2)N1O (stereo not drawn),-0.0761
6,CNS(=O)(=O)c1ccc(NC(=O)c2nc3nc(C)cc(C(F)F)n3n2)cc1,-0.548
7,O=C1c2ccccc2C(=O)N1CC1=CCS(=O)(=O)C1,0.399
8,CCOC(=O)c1ccc(NC(=S)Nc2ccccc2)cc1,1.7
9,Nc1ccccc1C(=O)NNc1ncc(C(F)(F)F)cc1Cl,0.251
10,CCOC(=O)C1CCN(C(=O)C23CC4CC(CC(C4)C2)C3)CC1,0.212
11,CCOc1ccc(C(=O)/C=C/c2ccccc2C(F)(F)F)cc1,-0.354
12,O=C(Nc1nc(-c2ccccc2)cs1)c1ccc(Br)o1,2.96
13,C/C(=N\NC(=O)Nc1ccccc1)c1ccccc1,-0.157
14,COc1ccc(N/N=C(/C(N)=O)C2=NC(C)(C)Cc3ccccc32)cc1,-0.381
15,COc1ccccc1C(c1nnnn1CCc1ccccc1)N1CCN(c2ccccc2)CC1 (stereo not drawn),-0.00308
16,Cc1ccc(SCCNC(=O)c2ccccc2C)cc1,-0.0405
17,COCCN(C(=O)Cc1cccs1)C(C(=O)NCc1ccc(OC)cc1)c1ccc(OC)cc1 (stereo not drawn),-0.202
18,COc1ccccc1C(=O)Nc1ccc(Oc2ncnc3sc(-c4ccccc4)cc23)cc1,-0.975
19,COc1ccc(OC)c(CCNC(=O)CN2C(=O)CC(C)(C)S(=O)(=O)c3ccccc32)c1,0.0628
20,CCOC(=O)c1cnc2c(C#N)c(C)nn2c1C,0.0622
21,Oc1ccc(CN2CCc3ccccc3C2)c2cccnc12,0.165
22,Cc1ccccc1C1C(C#N)=C2NC(=O)c3c(sc4c3CCCCC4)N2C2=C1C(=O)CC(C)(C)C2 (stereo not drawn),1.56
23,COc1ccccc1NC(=O)CSc1nnc(-c2ccccn2)n1Cc1ccco1,-1.55
24,Nc1ncnc2c1ncn2CCNCCc1ccccc1,-0.981

row,Structure (SMILES),z-score
1,CC1c2c([nH]c3ccccc23)CCC1C(=O)O (stereo not drawn),0.673
2,C(/C=C/C=C/Nc1ccccc1)=Nc1ccccc1,16.2 (active)
3,CCCOC(=O)NC(CC)COC(=O)Nc1cc(C)ccc1C (stereo not drawn),-0.0367
4,COc1ccc(-c2nc(C)ncc2N=Nc2ccccc2)cc1,-0.33
5,CCOC(=O)N1CCN(C(=O)c2ccc(CNS(=O)(=O)c3ccc(C)cc3)cc2)CC1,-0.952
6,CCN(CC)CCn1cnc2c([nH]c3cccc(OC)c32)c1=O,-0.0646
7,CCn1nc([N+](=O)[O-])c(C(C#N)c2nc3ccccc3n2C)c(Cl)c1=O (stereo not drawn),-0.682
8,S=c1[nH]nc(-c2ccc3ccccc3n2)o1,-0.153
9,C=CCNC(=S)NNC(=O)COc1ccc(Cl)cc1Cl,6.1 (active)
10,O=C(NC1CCCCCC1)c1cccc(N2CCCC2=O)c1,-0.399
11,COc1ccc(C2C(C(=O)Nc3cccc(C)n3)c3ccccc3C(=O)N2C)cc1OC (stereo not drawn),-0.119
12,CC(=NCCCN(C)C)C1=C(O)c2ccccc2C1=O,0.45
13,COc1cc(/C=N/NC(=O)CCn2nnc3ccccc32)ccc1O,-0.659
14,Clc1ccc(CN2C3=NCCCN3c3ccccc32)cc1,0.436
15,C=C(C)C1CC=C(C)/C(=N/NC(=O)COc2ccccc2C)C1 (stereo not drawn),1
16,O=C(NC1CCCCC1)c1sc(N2CCOCC2)nc1-c1ccccc1,0.0133
17,CC(C)Cn1cnc2sc3c(c2c1=N)CCCC3,3.07 (active)
18,CCc1cccc(NC(=O)COc2ccccc2)c1,0.78
19,Cn1cccc1CNC1CCCCC1,0.335
20,CCOC(=O)C1CCCN(C(=O)CSc2nccn2C)C1 (stereo not drawn),2.87
21,Cc1cccc(-n2ncc3c(NCCc4ccc(S(N)(=O)=O)cc4)ncnc32)c1,8.89 (active)
22,CCOC(=O)N1CCN(C(=O)CCCn2c(=S)[nH]c3ccccc3c2=O)CC1,-0.357
23,CN(C)C(CNC(=O)CCCc1c[nH]c2ccccc12)c1ccco1 (stereo not drawn),-0.0945
24,CC(=O)Nc1ccc(NC(=O)CSc2nccn2Cc2ccccc2)cc1,2.89

row,Structure (SMILES),z-score
1,Cc1cc(C(=O)CSc2nnc(-c3ccncc3)n2-c2ccccc2)c(C)n1C,4.58 (active)
2,Oc1csc(Cc2nc(-c3ccc4ccccc4c3)cs2)n1,-0.78
3,COc1ccc(Br)cc1S(=O)(=O)N1CCCC1,-0.0684
4,CCOC(=O)C1CCCN(C(=O)c2cn(CC(C)C)c(=O)c3cc(OC)c(OC)cc23)C1 (stereo not drawn),-0.759
5,CCN(CC)S(=O)(=O)c1ccc(N2CCOCC2)c(NS(=O)(=O)c2cc(C(C)(C)C)ccc2C)c1,-0.103
6,CCc1cccc(NC(=O)C2CCCC2)c1,0.366
7,Cc1ccccc1N1CCN(C(=O)CCN2C(=O)c3ccccc3C2=O)CC1,-0.36
8,CC(C)c1c(O)nc(SCC(=O)N2CCOCC2)[nH]c1=O,-0.357
9,COC(=O)c1ccc(CSc2nnc(Nc3ccccc3OC)s2)o1,4.01 (active)
10,CN(C)c1ccc(C2N(c3ccc(Cl)cc3)C(=O)C3CCCN32)cc1 (stereo not drawn),-0.129
11,CCN(CC)S(=O)(=O)c1ccc(N=Nc2c(C)[nH]n(C(N)=S)c2=O)cc1,0.608
12,O=[N+]([O-])c1ccc(OCC(O)CN2CCN(c3ccccc3F)CC2)cc1 (stereo not drawn),-0.357
13,COc1cc(C2N(c3ccc(F)cc3)C(=O)C3CCCN32)cc(OC)c1OC (stereo not drawn),0.416
14,CCc1cccc(Nc2c([N+](=O)[O-])cc(C(=O)N3CC(=O)Nc4ccccc43)cc2[N+](=O)[O-])c1,-1.1
15,CCCCCCn1c(C)nc2c(c1=O)c1nc3ccccc3nc1n2/N=C/c1ccco1,0.218
16,Cc1c(O)nc(SCC(=O)Nc2ccc3c4c(cccc24)CC3)n(-c2ccccc2)c1=O,-0.768
17,CC1CCN(CCCNC(=O)c2cc3c(=O)n(C)c4ccccc4c3n2C)CC1,2.7
18,CCS(=O)(=O)Nc1ccc(-c2nnc(SCC(=O)c3ccc(NC(C)=O)c(OC)c3)o2)cc1,4.64 (active)
19,COc1ccc(-c2nnc(NC(=O)c3ccc(S(=O)(=O)N4CCc5ccccc5C4)cc3)o2)cc1,9.68 (active)
20,CC(=O)c1ccc(N2Cc3ccccc3/C2=N\C(=O)Nc2ccccc2)cc1,-0.211
21,CCCCCn1c(N)c(-c2nc3ccccc3s2)c2c([N+](=O)[O-])nn(CC)c(=O)c21,-0.75
22,C=CCn1c(=S)[nH]c2sc3c(c2c1=O)CCC3,10.9 (active)
23,CC1CCc2c(sc(NC(=O)CN3CCN(C(=O)c4ccco4)CC3)c2C#N)C1 (stereo not drawn),0.101
24,CC(=O)c1ccc(OCC(O)CN2C(C)CCCC2C)cc1 (stereo not drawn),-0.288

row,Structure (SMILES),z-score
1,COc1ccccc1NC(=O)c1ccc(COc2ccc3c(c2)CCC3)cc1,-0.228
2,CCOC(=O)c1cnc2c(C)c(C)ccc2c1Nc1ccc(S(=O)(=O)Nc2ncccn2)cc1,-0.177
3,N=c1nc(-c2ccccc2)ccn1O,2.64
4,CC(C)COC(=O)CNc1n[nH]c(=S)[nH]c1=O,1.98
5,CCn1cnc2cc(NCc3nc4ccccc4n3Cc3ccccc3)ccc21,-0.34
6,CC(=O)c1cccc(NC(=S)NC(=O)c2cccc(Cl)c2)c1,8.71 (active)
7,O=C(Nc1nnc(-c2ccccc2Cl)o1)c1nc2ccccc2s1,1.61
8,CCOC(=O)c1nn(-c2ccc(C)c(C)c2)c(=O)c2c(N)scc12,-0.137
9,CCOC(=O)Cc1csc(NC(=S)NC(=O)c2ccc(C)cc2)n1,8.13 (active)
10,COC(=O)c1ccc(Cl)c(NC(=O)CN2CCN(Cc3ccccc3)CC2)c1,-0.236
11,COc1cccc(NC(=O)N(Cc2cc3cc(C)cc(C)c3[nH]c2=O)CC2COCCO2)c1 (stereo not drawn),-0.438
12,CS(=O)(=O)N1Cc2ccccc2CC1C(=O)OCC(=O)Nc1ccc2ccccc2c1 (stereo not drawn),0.0644
13,CC12CN(C(=O)c3ccccc3)C3(C#N)CC1CCC23C (stereo not drawn),0.729
14,CC(=O)O/N=C(/c1nonc1N)N1CCN(c2ccc([N+](=O)[O-])cc2Cl)CC1,-0.222
15,CCOC(=O)N1CCN(C(=O)NC23CC4CC(CC(C4)C2)C3)CC1,-0.174
16,COc1ccc(-c2nc(CS(=O)(=O)CC(=O)NCCc3cc(OC)ccc3OC)c(C)o2)cc1,-0.299
17,N=c1n(CCN2CCCCC2)c2ccccc2n1CC(O)c1cccc(Br)c1 (stereo not drawn),0.566
18,COc1cccc(-c2cc(C(=O)Nc3cnn(Cc4ccccc4C)c3)no2)c1,0.0739
19,O=C(NC(=S)N1CCN(c2ccc(C(F)(F)F)cc2[N+](=O)[O-])CC1)c1cccs1,8.9 (active)
20,O=C(C[n+]1cc(-c2ccccc2)n2c1CCC2)N1c2ccccc2Sc2ccccc21,-0.288
21,Cn1c(=O)oc2cc(S(=O)(=O)N3CCCC(C(=O)N4CC=C(c5ccccc5)CC4)C3)ccc21 (stereo not drawn),1.18
22,Cc1nnc(NC(=O)c2ccc(S(=O)(=O)N3CCCCCC3)cc2)o1,-0.304
23,CNc1ccc(Br)cc(C(=O)/C=C/c2cccc(OC)c2)c1=O,-0.351
24,O=C(N/N=C/c1ccc([N+](=O)[O-])s1)c1ccccc1Br,-0.301

row,Structure (SMILES),z-score
1,O=C(CN1C(=O)c2cccc3cccc1c23)NCc1ccc2c(c1)OCO2,-0.178
2,COc1ccc(-c2csc(NC(=O)C3CCCCN3S(=O)(=O)c3ccccc3)n2)cc1 (stereo not drawn),1.82
3,Cc1ccc(/C=N/n2nnnc2N)cc1[N+](=O)[O-],0.159
4,O=C(N/N=C1\CCc2ccccc21)c1ccccc1Cl,-0.225
5,O=C(NC(=S)N1CCOCC1)c1ccc([N+](=O)[O-])cc1,0.875
6,Cc1cc(Cl)ccc1OCC(=O)NC(=S)Nc1ccccc1N1CCOCC1,0.195
7,O=C(CSCc1ccccc1)N=Nc1c(O)[nH]c2ccccc12,6.08 (active)
8,COc1ccc(C)cc1NC(=O)C(=O)NNC(=O)c1ccco1,4.89 (active)
9,CCOCCCNC(=O)CN1C(=O)CSc2cc(S(=O)(=O)N3CCCCCC3)ccc21,-0.263
10,Cc1nc(NC(=S)NC(=O)c2ccccc2)sc1C(=O)N(C)C,-0.185
11,CCN(CC)CCCNC(=O)C1c2ccccc2Oc2ccccc21,0.199
12,Cc1c(NC(=O)C(C)OC(=O)c2sc3ccccc3c2Cl)c(=O)n(-c2ccccc2)n1C (stereo not drawn),-0.273
13,Cc1ccccc1OCC(O)Cn1nnc2ccccc21 (stereo not drawn),-0.244
14,Cc1cccc(OCc2nnc(SCC(=O)N3CCc4ccccc43)n2C)c1,2.88
15,CC12CC3(C)CC(C)(C1)CC(C(=O)NC(=S)N1CCOCC1)(C2)C3,8.61 (active)
16,Cc1cccc2sc(NC(=O)C3CCN(S(=O)(=O)c4cc([N+](=O)[O-])ccc4Cl)CC3)nc12,0.0365
17,CCOc1ccccc1OCCCC(=O)Nc1sccc1C(N)=O,0.813
18,N#C/C(=C\c1ccc(N2CCCC2)c([N+](=O)[O-])c1)c1nc2ccccc2[nH]1,0.221
19,Cc1ccc2nsnc2c1NC(=S)NC(=O)c1ccco1,6.75 (active)
20,CC(C)C1Cc2c(sc3c2c(=O)n(Cc2ccccc2)c2nncn32)CO1 (stereo not drawn),-3.44 (active)
21,Cc1nc2ccccc2cc1C(=O)O,0.0939
22,O=C1CN(C(=O)CSc2nc3ccccc3c(=O)n2Cc2ccc(F)cc2)c2ccccc2N1,3.79 (active)
